# Marburg entry: qHTS for Inhibitors of binding or entry into cells for Marburg Virus | 18,000 tested, 6.5% active | Marburg virus pseudotype entry/binding inhibition, cell-based | AID 720532, 2013 | Potency, µM (doses to about 49.2 µM), for inactives: top-dose activity change, negative = inhibition, most hits filed as inhibitors
# Lassa entry: qHTS for Inhibitors of binding or entry into cells for Lassa Virus | Lassa virus pseudotyped entry inhibition, cell-based qHTS | Potency, µM (series often up to 49.2 µM), for inactives: top-dose activity change, negative = inhibition, actives largely listed as inhibitors | 18,000 tested, 4.1% active | AID 720533, 2013
# * marks the source's active call; other numbers are inactive results; ? = inconclusive; / = not tested or not shown; ! = not confirmed by another sample; [ ] = remark or other dose. Only some compounds are listed: those with a hit (about 8% of all), similar ones and a draw of the others. The call rests on the fitted dose curve; tested in HEK293 cells. On the % scale 0 is the no-effect control and ±100 the full control effect; potency means the concentration at half of the fitted maximal effect.
SMILES,Marburg entry,Lassa entry
OC[C@H]1O[C@@H](n2cnc3cncnc32)[C@H](O)[C@@H]1O,3.16µM*,7.94µM*
COCCN1C(=O)NC(c2ccccc2)C(C(=O)OC)=C1C (stereo not given),8.2%[8.59 µM],-4.2%[8.59 µM]
CC(C)CCON=O,-22.8%,-6.0%
CC(CCC(=O)OC[C@H]1O[C@H](C#Cc2ccccc2)C=C[C@H]1Oc1ccc(C)cc1)=NO[C@H](C)c1cn([C@@H]2COC[C@@H]2O)nn1,0.1%[8.59 µM],/
O=C1C2CC3CC1CC(O)(C3)C2,10.5%,3.9%
CC1(C)CN(CCc2ccccc2)C(=O)[C@@H]1CC(=O)Nc1ccccc1,3.6%,20.0%
CCN(CC)Cc1cc(Nc2ccnc3cc(Cl)ccc23)ccc1O,5.01µM*,?
CO[C@H]1[C@H](NC(=O)c2ccco2)c2ccccc2C12CCN(Cc1cc(Cl)ccc1O)CC2,?,-28.3%
N#Cc1ccc2c(c1)N(CCCN1CCC(O)CC1)c1ccccc1S2,20µM*,-9.3%
CC1CC2OC2/C=C\C=C/C(=O)Cc2c(Cl)c(O)cc(O)c2C(=O)O1 (stereo not given),2.51µM*,7.94µM*
COc1ccc(C(=O)NCC2Cc3cc(C)cc(-c4cc(C(C)=O)ccc4F)c3O2)c(OC)c1OC (stereo not given),-22.4%,0.1%
C#C[C@]1(O)CC[C@H]2[C@@H]3CCC4=CC(=O)CCC4=C3C=C[C@@]21CC,7.0%,?
O=C(NCCCN1CCCCCC1)[C@@H](c1ccccc1)C1CCCCC1,12.6µM*,?
CCCN(CCC)C(=O)C(CCC(=O)OCCCN1CCN(CCOC(=O)Cc2c(C)n(C(=O)c3ccc(Cl)cc3)c3ccc(OC)cc23)CC1)NC(=O)c1ccccc1 (stereo not given),14.1µM*,22.4µM*
O=C(OC[C@H]1O[C@@H](OC(=O)c2cc(O)c(O)c(OC(=O)c3cc(O)c(O)c(O)c3)c2)[C@H](OC(=O)c2cc(O)c(O)c(OC(=O)c3cc(O)c(O)c(O)c3)c2)[C@@H](OC(=O)c2cc(O)c(O)c(OC(=O)c3cc(O)c(O)c(O)c3)c2)[C@@H]1OC(=O)c1cc(O)c(O)c(OC(=O)c2cc(O)c(O)c(O)c2)c1)c1cc(O)c(O)c(OC(=O)c2cc(O)c(O)c(O)c2)c1,0.353µM*,10µM*
CC[C@@H]1OC(=O)[C@H](C)[C@H](O[C@@H]2C[C@](C)(OC)[C@H](O)[C@H](C)O2)[C@H](C)[C@H](O[C@@H]2O[C@@H](C)C[C@@H](N(C)C)[C@@H]2O)[C@](C)(O)C[C@H](C)C(=O)[C@H](C)[C@H](O)[C@]1(C)O,0.8%[17.8 µM],22.0%[17.8 µM]
CC1(C)CN(Cc2ccccc2)C(=O)[C@@H]1CC(=O)Nc1ccccc1,15.9%,/
CCCCCCCCCCCCCCCC(=O)OC[C@@H](O)[C@H]1OC[C@H](O)[C@H]1O,-8.6%,3.7%
NC[C@@H](O)c1ccc(O)c(O)c1,?,7.7%
CCc1cc2c(nc1CC)CCN(CCC(C)=NO[C@H](C)c1cn([C@H](CO)Cc3ccccc3)nn1)C2,?,1.6%[8.59 µM]
O[C@@H]1CN(Cc2cccs2)[C@@H](c2ccccc2)C[C@@H]1n1cc(-c2ccc(F)cc2)nn1,?,-23.2%
O=C(NCCN1CCOCC1)c1cnn(-c2ncc3c(n2)-c2ccccc2CC3)c1C1CC1,?,-15.3%
O=S1(=O)c2cccc(Cl)c2OC[C@H](c2ccccc2)N1Cc1cccc(F)c1,-49.5%,/
Cc1cccc(CNc2nc(-c3ccccc3CN(C)C)nc3ccccc23)c1,11.2µM*,?
COc1ccc(Cl)cc1N1C(=O)[C@@H]2C[C@H]1CN2Cc1nc2ccccc2nc1C,1.6%,-9.0%
SMILES,Marburg entry,Lassa entry
Cc1ccc(S(=O)(=O)/C=C/C#N)cc1,2.82µM*,7.08µM*
C[C@H](N)[C@H](O)c1ccc(O)c(O)c1,5.01µM*,?
C[C@@H](NS(=O)(=O)c1cccc(Cl)c1F)[C@H](O)c1ccccc1,20.8%,-9.0%
CC(C)COC[C@H](CN(Cc1ccccc1)c1ccccc1)N1CCCC1,6.31µM*,-24.4%[17.8 µM]
CCOc1cc(N)c(Cl)cc1C(=O)NCC1CN(Cc2ccc(F)cc2)CCO1 (stereo not given),11.3%,-0.7%
C[C@@H]1CC[C@H]2C(=O)N(Cc3cccc([N+](=O)[O-])c3)C[C@H](O)CN2[C@@H]1c1ccc(Br)cc1,32.5%[8.59 µM],14.9%[8.59 µM]
COC(=O)[C@H](CC(C)C)NC(=O)c1ccc(NC[C@@H](N)CS)cc1-c1cccc2ccccc12,11.2µM*,11.2µM*
CCC1(C2CCN(Cc3ccccn3)CC2)NC(=O)N(CC2COc3ccccc3O2)C1=O (stereo not given),-0.7%,-7.9%
CC(C)CC1C(=O)N(Cc2cn(CCC3OCCCO3)nn2)CCS(=O)(=O)N1Cc1ccc(-c2ccc(F)nc2)cc1 (stereo not given),?,-9.5%
CC(=O)Oc1ccccc1C(=O)O,11.6%,-3.4%
C#CCN1C(=O)[C@]2(O[C@H](COc3ccccc3)CC3=C2CCC3)c2ccccc21,-41.4%[8.59 µM],/
C=C[C@]1(C)C[C@@H](OC(=O)CSCCN(CC)CC)[C@]2(C)[C@H](C)CC[C@]3(CCC(=O)[C@H]32)[C@@H](C)[C@@H]1O,?,-10.5%
COC(=O)[C@H]1Cc2c([nH]c3ccccc23)CN1C(=O)COc1ccc2c(C)cc(=O)oc2c1,-12.1%,-11.9%
CN1CCN(CCc2ccc(Cl)c(Cl)c2)CC1,17.8µM*!,?
O[C@H]1CN(CC2CCCCC2)[C@@H](c2ccccc2)C[C@H]1n1cc(C2CC2)nn1,?,-6.9%
CCN(CC)CCOc1ccc(-c2nc3cc(Cl)ccc3s2)cc1,12.6µM*,?
CN(C)CCN1C(=O)c2ccccc2N(C)c2ccccc21,35.5µM*!,?
O=C1c2ccccc2C(=O)C1c1ccc(F)cc1,1.1%,-10.9%
CCCCCCCCCC[N+](C)(C)CCCCCCCCCC,?,25.1µM*
OC[C@@H]1O[C@H](OC2[C@@H](O)[C@@H](O)C(O)O[C@@H]2CO)[C@H](O)[C@@H](O)[C@@H]1OC1O[C@H](CO)[C@@H](O)[C@H](O)[C@@H]1O (stereo not given in full),7.9%,5.1%
CC#C[C@]1(O)CC[C@H]2[C@@H]3CCC4=CC(=O)CCC4=C3[C@@H](c3ccc(N(C)C)cc3)C[C@@]21C,?,31.6µM*
Cc1ccccc1CNc1ncnc2c1ncn2[C@@H]1O[C@H](CO)[C@@H](O)[C@H]1O,25.2%,-4.3%
